Test results from PubChem BioAssay (EPA / NIEHS).
Inconclusive results are not listed. Active and inactive are the calls of the source. The calls were made as follows: active = hit-call score of the fitted dose curve at least 0.9, where 1 is the maximum; inconclusive = response in the unintended direction; inactive = score below 0.9.

These compounds were tested against Glucocorticoid receptor (Homo sapiens) (UniProt P04150) (assay: NVS_NR_hGR: NovaScreen (NVS) Nuclear Receptor Binding Assay for human Glucocorticoid Receptor (GR) (AID 2283363)).
Glucocorticoid receptor (Homo sapiens), sequence (P04150 whole entry, looked up): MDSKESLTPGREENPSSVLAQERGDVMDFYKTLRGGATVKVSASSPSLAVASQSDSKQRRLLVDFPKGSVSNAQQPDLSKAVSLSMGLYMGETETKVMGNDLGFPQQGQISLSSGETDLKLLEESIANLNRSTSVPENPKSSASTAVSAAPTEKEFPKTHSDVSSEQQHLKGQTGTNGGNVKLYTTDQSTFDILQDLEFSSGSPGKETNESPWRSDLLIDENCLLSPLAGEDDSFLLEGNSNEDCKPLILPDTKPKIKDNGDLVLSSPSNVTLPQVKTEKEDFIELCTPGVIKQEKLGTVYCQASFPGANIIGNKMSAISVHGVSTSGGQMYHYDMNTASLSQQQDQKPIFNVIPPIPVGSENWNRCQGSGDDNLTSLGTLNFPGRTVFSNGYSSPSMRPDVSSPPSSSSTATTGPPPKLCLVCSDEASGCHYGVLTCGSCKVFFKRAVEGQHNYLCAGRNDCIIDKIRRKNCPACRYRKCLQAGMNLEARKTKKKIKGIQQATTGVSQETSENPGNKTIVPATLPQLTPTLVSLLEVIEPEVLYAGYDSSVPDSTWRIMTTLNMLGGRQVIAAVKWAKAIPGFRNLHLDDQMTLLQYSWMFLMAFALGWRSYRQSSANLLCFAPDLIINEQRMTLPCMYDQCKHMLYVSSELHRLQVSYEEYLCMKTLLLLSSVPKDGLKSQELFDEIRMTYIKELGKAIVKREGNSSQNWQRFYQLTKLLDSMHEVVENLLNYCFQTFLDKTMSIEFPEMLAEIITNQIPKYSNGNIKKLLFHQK
Method: NVS_NR_hGR is a biochemical, single-readout assay that uses extracted gene-proteins in a cell-free assay. Measurements were taken 16 hours after chemical dosing in a 96-well plate.NVS_NR_hGR is one of one assay component(s) measured or calculated from the NVS_NR_hGR assay. It is designed to make measurements of radioligand binding, a form of binding reporter, as detected with scintillation counting signals by Filter-based radiodetection technology.Data from the assay component NVS_NR_hGR was analyzed into 1 assay endpoint. This assay endpoint, NVS_NR_hGR, was analyzed in the positive analysis fitting direction relative to DMSO as the negative control and baseline of activity. Using a type of binding reporter, loss-of-signal activity can be used to understand changes in the binding as they relate to the gene NR3C1. Furthermore, this assay endpoint can be referred to as a primary readout, because the performed assay has only produced 1 assay endpoint. To generalize the intended target to other relatable targets, this assay endpoint is annotated to the nuclear receptor intended target family, where the subfamily is steroidal.
Binding assays used specific radioligands (tritiated, iodinated) with non-radioactive competitive displacement ligands in agonist or antagonist protocols (as indicated) and various reference compounds and inhibitors to titrate specific binding to receptors and transporters. Most enzyme assays (CYPs, kinases, phosphatases, proteases, HDACs) used recombinant protein and specific substrates (fluorescence mostly, some colorimetric and radioactive) and inhibitors, followed by a biochemical separation of substrate and product. All assays for the biochemical HTS were initially run in duplicate at a single concentration (10 uM for CYP450 assays and 25 uM for all others). […] Each assay was run with positive and negative controls, and concurrent controls on every plate. The follow-up (secondary) screen tested active chemical-pairs in concentration series, as well as a few additional assays not tested in the primary screen, some selected negative inactives, and several cases re-run in the concentration series for confirmatory purposes.

| Structure (SMILES) | outcome | AC50 |
| --- | --- | --- |
| C#CC(C)(C)NC(=O)c1cc(Cl)cc(Cl)c1 | inactive |  |
| COP(=O)(NC(C)=O)SC (stereo not given) |  | 1.66 µM (active) |
| CC(C)N(C(=O)SCC(Cl)=C(Cl)Cl)C(C)C | inactive |  |
| CNc1cnn(-c2cccc(C(F)(F)F)c2)c(=O)c1Cl | inactive |  |
| CCC(CC)Nc1c([N+](=O)[O-])cc(C)c(C)c1[N+](=O)[O-] | inactive |  |
| CCOP(=S)(OCC)SCCSCC | inactive |  |
| CCCOCC(=Nc1ccc(Cl)cc1C(F)(F)F)n1ccnc1 |  | 7.9 µM (active) |
| COc1ccc(C(=CC(=O)N2CCOCC2)c2ccc(Cl)cc2)cc1OC |  | 13.4 µM (active) |
| CCOP(=S)(OCC)Oc1cc(C)nc(C(C)C)n1 | inactive |  |
| FC(F)C(F)(F)OCC(Cn1cncn1)c1ccc(Cl)cc1Cl (stereo not given) |  | 8.87 µM (active) |
| CCCSP(=O)(OCC)SCCC | inactive |  |
| C=C(C)[C@H]1Cc2c(ccc3c2O[C@@H]2COc4cc(OC)c(OC)cc4[C@@H]2C3=O)O1 |  | 0.425 µM (active) |
| CCCCN(CC)c1c([N+](=O)[O-])cc(C(F)(F)F)cc1[N+](=O)[O-] | inactive |  |
| CNC(=O)ON=C(C)SC | inactive |  |
| CCOP(=S)(OCC)Oc1ccc([N+](=O)[O-])cc1 |  | 6.96 µM (active) |
